# Laboratory results from the supplement of paper PMC9897528.
# System: Scedosporium aurantiacum CBS 136046
# Assay: growth inhibition relative to DMSO control (OD600); higher = more antifungal activity, active = 80 or more; extreme values may be limits of the assay
# Conditions: 5 µM; 72 h; 37 °C
# 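Further: conidia screened in RPMI 1640 medium under 5% CO2, growth read by spectrophotometer, medium with 0.5% DMSO serving as the untreated reference.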
row,Structure (SMILES),growth inhibition
1,CN(C)CC(=O)Nc1ccc2[nH]c(=O)c3ccccc3c2c1,6.77% (inactive)
2,CCN(CC)CCn1c(=N)n(CC(O)COc2ccc(Cl)cc2Cl)c2ccccc21 (stereo not drawn),10.2% (inactive)
3,O=C(CCCC(F)(F)F)N1CCC(c2nc(-c3nccs3)no2)CC1,4.66% (inactive)
4,CC[C@@H](CO)NCCN[C@@H](CC)CO,11.4% (inactive)
5,O=C(O)COc1cccc2c1CC[C@](O)(COC(=O)N(c1ccccc1)c1ccccc1)C2,0.943% (inactive)
6,CN1c2ccc(Cl)cc2N(c2ccccc2)C(=O)c2cn(Cc3ccc(CN4CCOCC4)cc3)nc21,17.1% (inactive)
7,CCNC(=O)Nc1cc2c(-c3ccnc(C)c3)ccc(CNC(=O)OC)c2cn1,13.3% (inactive)
8,CC(C)(C)c1ccc(C(Cn2cccc(C(F)(F)F)c2=O)NC2Cc3ccccc3C2)cc1 (stereo not drawn),28.9% (inactive)
9,NC(=O)c1c(N)sc2c1CCCCC2,6.23% (inactive)
10,O=C(NCc1ccc(F)cc1)c1c(O)c2ncccc2[nH]c1=O,2.42% (inactive)
11,CC[C@@H]1C(=O)OC[C@@H]1Cc1cncn1C,0% (inactive)
12,Cn1c2ccccc2c(=O)c2c(O)cccc21,6.84% (inactive)
13,CCOc1noc2cc(OCCC3CCN(c4ccc(C)nn4)CC3)ccc12,37.3% (inactive)
14,Nc1nnc(-c2ccc(Cl)cc2)s1,6.96% (inactive)
15,OCCC#Cc1nc(-c2ccc(F)cc2)c(-c2ccncc2)n1CCCc1ccccc1,13.8% (inactive)
16,O=C(CSc1nnc(Br)n1-c1ccc(C2CC2)c2ccccc12)Nc1ccc(C(=O)O)cc1Cl,18.4% (inactive)
17,CC(N)C12CC3CC(CC(C3)C1)C2 (stereo not drawn),10.8% (inactive)
18,COc1ccc2c(c1OC)C(=O)OC2C1c2c(cc3c(c2OC)OCO3)CCN1C (stereo not drawn),14.1% (inactive)
19,CC(C)Oc1ccc(-c2nc(-c3cccc4c3CC[C@@H]4NCCO)no2)cc1C#N,25.4% (inactive)

row,Structure (SMILES),growth inhibition
1,COC(=O)Nc1nc2cc(Sc3ccccc3)ccc2[nH]1,0.273% (inactive)
2,O=C(N[C@H](CCS)C(=O)N[C@H](Cc1ccccc1)C(=O)O)c1cc2ccccc2[nH]1,23.5% (inactive)
3,O=C(Nc1nnc(-c2ccc(Cl)cc2)o1)c1nc2ccccc2s1,15.8% (inactive)
4,O=C(O)CSc1cc(NS(=O)(=O)c2cccc3cccnc23)c2ccccc2c1O,20.8% (inactive)
5,O=c1[nH]cnc2c1ncn2[C@H]1CC[C@@H](CO)O1,10.6% (inactive)
6,CCOC(=O)N1CCN(c2ccc(Cl)cc2)CC1,10.6% (inactive)
7,COc1cc(Cc2cnc(N)nc2N)c2c(c1OC)OC(C1CC1)C=C2 (stereo not drawn),2.07% (inactive)
8,c1cc(CN2CCCNCCNCCCNCC2)ccc1CN1CCCNCCNCCCNCC1,6.54% (inactive)
9,O=C(c1nc2c(C(F)(F)F)cc(C3CC3)cn2c1Cl)N1CCN([C@H]2CC[C@H](O)CC2)C(=O)C1,4.91% (inactive)
10,O=S(=O)(NCB(O)O)c1ccc(-c2nnn[nH]2)cc1C(F)(F)F,13.6% (inactive)
11,CO/N=C(\C(=O)N[C@@H]1C(=O)N2C(C(=O)OCOC(=O)C(C)(C)C)=C(/C=C\c3scnc3C)CS[C@H]12)c1csc(N)n1,0% (inactive)
12,NC(=O)c1nccn([C@@H]2O[C@H](CO)[C@@H](O)[C@H]2O)c1=O,2% (inactive)
13,CCc1cc(Nc2cc(=O)n(CCN3CCN(C(=O)c4ccccc4)CC3)c(=O)[nH]2)ccc1C,0% (inactive)
14,CCCCc1ccc(-c2cc(C(=O)O)cc(-c3ccc(Cl)cc3)n2)cc1,37.3% (inactive)
15,CCCCCCCCC(CP(=O)(O)C(C)N)C(=O)O (stereo not drawn),6.14% (inactive)
16,COc1ccc(NC(=O)c2cc3ccccn3n2)cc1,36.8% (inactive)
17,CCC(C)(C)c1ccc(CC(C)CN2C[C@@H](C)O[C@@H](C)C2)cc1 (stereo partly drawn),84.7% (active)
18,O=C(NCCN1CCCCC1)c1cccc(C(F)(F)F)c1,10.1% (inactive)
19,CC(C)c1ccc(COc2cccc(-c3cc([S+](C)[O-])c(C#N)c(=O)[nH]3)c2)cc1 (stereo not drawn),0% (inactive)
